Compound activity from PubChem BioAssay.
Only some compounds are listed: those with a hit (about 6.1% of all), similar ones and a draw of the others.
D1 antag: Antagonist of Human D 1 Dopamine Receptor: qHTS; activity change, negative = inhibition, % at 10 µM; HEK293 TREx D1 cells, calcium flux, dopamine EC80; hits give low values; AID 504652, 2011; 3.2% of 360,000 active; in the data active = activity change below about -30%; note: % is set by controls: 0 for no effect and ±100 for the full control effect
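Calcium flux readout: force-coupled, inducible Hek293 Trex D1 line, cells induced overnight at 30 C with tetracycline, dye-loaded 30–90 min at RT. Antagonism scored against EC80 dopamine challenge given 180 s after compound.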
DRD3 antagonist: qHTS of D3 Dopamine Receptor Antagonist: qHTS | D(3) dopamine receptor (Homo sapiens), P35462 | D3R cells, DiscoveRx beta-arrestin luminescence, antagonist mode; hits give low values | max response, negative = inhibition, % | 2.5% of 360,000 active | AID 652054, 2013; in the data active = max response below about -50%; note: % is set by controls: 0 for no effect and ±100 for the full control effect
Target sequence (P35462 whole entry, looked up): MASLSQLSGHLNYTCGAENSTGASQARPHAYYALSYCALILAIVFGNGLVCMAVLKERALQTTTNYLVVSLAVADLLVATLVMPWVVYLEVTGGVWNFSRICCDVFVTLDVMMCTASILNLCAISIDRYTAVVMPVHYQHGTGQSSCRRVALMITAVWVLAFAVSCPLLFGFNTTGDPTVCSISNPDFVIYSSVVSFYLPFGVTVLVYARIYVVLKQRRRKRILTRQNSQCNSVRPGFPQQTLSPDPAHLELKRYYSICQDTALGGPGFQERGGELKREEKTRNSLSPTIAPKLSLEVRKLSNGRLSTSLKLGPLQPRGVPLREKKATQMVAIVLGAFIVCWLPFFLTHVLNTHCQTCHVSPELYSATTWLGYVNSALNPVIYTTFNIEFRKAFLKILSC
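Cells plated overnight at 1500 cells/well, then exposed to library compounds with dopamine controls for 90 minutes at 37 degrees C. DiscoveRx reagent added for 30–60 minutes at room temperature; luminescence read, quantitative HTS format.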
D1 potentiator: Potentiators of Human D1 Dopamine Receptor: qHTS; HEK293 TREx D1 cells, calcium flux, dopamine EC20 potentiation; potentiation, % at 10 µM; 0.036% of 360,000 active; in the data active = potentiation above about 30%; note: 0% is about no effect
ERG Ets-DNA blk: qHTS for Small Molecule Inhibitors of the ERG Ets/DNA interaction. Transcriptional regulator ERG (Homo sapiens), P11308. fluorescence polarization, His-ERG Ets domain / labelled DNA. Potency, µM (series often up to 76.9 µM), for inactives: top-dose FP activity, negative = inhibition, actives largely listed as inhibitors. 0.028% of 370,000 active; active = well fitted inhibition curve with a large enough effect in the polarisation, with a control signal flat; the % refers to the polarisation;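 note: polarization taken with two DNA probes labelled with fluorescein and Texas red; potency is the fitted concentration of half-maximal effect; % of control where 0% means no effect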
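His-tagged ERG Ets domain (1 uM in the protein solution; 300mM KCl, 50mM Tris-HCl, 1mM EDTA, 1mM DTT, pH 7.5) received compound, then a probe mix of 5 nM fluorescein-DNA and 100nM Texas-615-DNA. Fluorescence polarization was read for both dyes.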
D3 ag: qHTS of D3 Dopamine Receptor Agonist: qHTS. D3R DiscoveRx beta-arrestin cells, luminescence, 90 min. max activation, %. 0.58% of 410,000 active. AID 652048, 2013; in the data active = max activation above about 30%; note: 0% is about no effect
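Cells at 1500/well, incubated overnight, then treated with pinned compounds (dopamine as control) for 90 min at 37 degrees C. DiscoveRx reagent added for 30 - 60 minutes at room temperature; luminescence read.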
D1 agonist: Allosteric Agonists of the Human D1 Dopamine Receptor: qHTS | D(1A) dopamine receptor (Homo sapiens), P21728 | 1% of 360,000 active | activation, % at 2 µM | HEK293 T-REx D1 cells, calcium flux, agonist mode; in the data active = activation above about 30%; note: 0% is about no effect
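Inducible HEK293 T-REx D1 cells, force-coupled to calcium signalling, were plated at 4000 cells/well with tetracycline and held overnight at 30 C. After no-wash calcium dye loading, compound-evoked calcium rise over 180 s flagged agonists.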
Active calls of the source: *; / = no result given; ! = not active in a repeat.

SMILES | D1 antag | DRD3 antagonist | D1 potentiator | ERG Ets-DNA blk | D3 ag | D1 agonist
O=C(NCCCN1CCOCC1)c1ccccc1N1C(=O)[C@@H]2Cc3c([nH]c4ccccc34)C(c3cccc(Cl)c3)N2C1=O (stereo partly specified) | -46.2* | -7.8 | -8.6 | -1.4% | -0.6 | 9.6
CCCn1nc2cc(C(=O)N(CC)c3ccc(OC)cc3)ccc2c1OCC | 13.3 | 3.2 | -10.0 | -3.0% | 48.7* | 0.8
CCN(CC(=O)Nc1ccc(NC(C)=O)cc1)C(=O)c1ccc(COc2ccc(C(C)(C)C)cc2)cc1 | / | 17.7 | / | 15.5% | -8.5 | /
CCOc1cccc2sc(N(CCN(C)C)C(=O)c3cc4ccccc4cc3OC)nc12 | -70.4* | -70.6* | 6.0 | -1.7% | -14.9 | 32.8*
Cc1nnc(NC(=O)c2cccc(S(=O)(=O)N3CC(c4ccccc4)CC3=O)c2)s1 (stereo unspecified) | -18.7 | 3.7 | -3.4 | -12.5% | 67.7* | -0.3
CC(C)NC(=O)C(=O)NCCC1CCCCN1S(=O)(=O)c1cccs1 (stereo unspecified) | -31.5* | -2.2 | -6.0 | -5.7% | 0.9 | 1.4
COCCCNC(=S)Nc1ccccc1[N+](=O)[O-] | 17.5 | -12.7 | -7.2 | 0.4% | -10.8 | 2.7
CCNC(=O)CC1C(=O)N(c2ccc(C)cc2)C(=O)N1CCOC (stereo unspecified) | 2.9 | -4.8 | -7.7 | -13.1% | 4.4 | 2.1
COc1ccc(Nc2nc(N)nc(CN(C)C3CCCCC3)n2)cc1 | -34.0* | -15.2 | -4.8 | 2.1% | 11.0 | 1.0
CN1CCN(C(=O)c2c(NC(=O)c3ccco3)sc3c2CCC(C(C)(C)C)C3)CC1 (stereo unspecified) | -0.9 | -17.9 | -5.9 | -4.0% | -4.0 | 34.1*
CN(C)CCNC(=O)c1ccc2c(=O)n3c(nc2c1)CCCCC3 | -17.5 | / | 2.7 | 0.8% | -7.1 | 8.9
O=C(Nc1ccncc1)c1ccc(-c2ccccc2)cc1 | -39.5* | 12.2 | -12.8 | -12.1% | 0.6 | 17.6
Cc1[nH]c(=O)[nH]c(=O)c1NC(=O)CSc1ncccc1-c1nc2ccccc2[nH]1 | 17.2 | 26.2 | 1.5 | 4.1% | 9.9 | 3.4
O=C(c1ccc(Cl)cc1)C1CCCN(Cc2cccn2-c2ccccn2)C1 (stereo unspecified) | 9.0 | 0.3 | -4.2 | -1.4% | -16.6 | 7.4
N#C/C(=C\c1ccc[nH]1)C(=O)Nc1ccccc1Cl | 0.0 | -10.5 | -3.8 | -3.7% | -0.5 | 5.3
Cn1c(CNC(=O)OC(C)(C)C)nnc1SCc1c(Cl)cccc1Cl | -12.2 | -6.6 | 1.5 | 8.5% | -6.3 | 9.1
Cn1nnnc1SCc1nnc(-c2ccc(Cl)cc2)o1 | -14.4 | -4.2 | 1.7 | -5.6% | 1.5 | 7.6
COc1ccc(CCNC(=O)CCC(=O)Nc2ccccc2[N+](=O)[O-])cc1OC | -5.2 | 4.9 | -6.5 | 3.9% | 9.8 | 1.4
Cc1ccc(C)c(S(=O)(=O)N(C)Cc2cccs2)c1 | 25.0 | -4.3 | / | 3.7% | -0.5 | 9.4
O=C(NCCS(=O)(=O)N1CCN(c2ccccc2F)CC1)C1CC(=O)N(c2ccccc2)C1 (stereo unspecified) | 3.9 | -0.7 | -2.1 | 2.7% | -5.9 | 114.8*!
CC1CCCN(CCOc2cccc(Oc3ccccc3)c2)C1 (stereo unspecified) | 5.6 | -60.7* | 2.0 | 0.3% | -29.1 | 4.6
CCC1CN(C(=O)Nc2ccccc2C(F)(F)F)c2ccccc2O1 (stereo unspecified) | 13.4 | / | 1.9 | 6.2% | -1.9 | 4.8
Cc1cc(OCCSc2nnc(-c3cccs3)n2C)ccc1Cl | -20.0 | 1.3 | -13.1 | -3.9% | -1.3 | 34.8*
CC(C)C[C@H](NC(=O)c1nc[nH]c1C(=O)N1CCNCC1)C(=O)OC(C)(C)C | 2.2 | -53.9* | -0.8 | 7.1% | -17.4 | -0.7
Cc1nccn1CC(O)COc1ccc([N+](=O)[O-])cc1 (stereo unspecified) | -6.8 | -3.7 | 1.5 | 3.5% | 4.0 | 3.3
